Reference: PubChem BioAssay (NCATS)
Inconclusive results are not listed. Where a call stands in place of a potency, no number is given. Calls of active or inactive are those of the source. The call rests on the fitted dose curve; in most records, active means well fitted curve in the direction sought with a large enough effect; inconclusive means small, poorly fitted or top-dose-only effect, or another doubt; inactive means no such curve, though single readings can be large; an effect the other way counts as inactive or inconclusive.

Legend:
[1] = UWB1.289 Cancer Cell Toxicity qHTS against the NCATS CANVASS Library (AID 1347347); further: nearly all actives have a fitted effect of over 60% in size; further: potency means the concentration at half of the fitted maximal effect
Summary of the method: (§1)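 1000 cells/well seeded and rested 4 h at 37 °C before pin transfer of compounds in an 11-pnt series. Exposure 72 h at 37 °C/5% CO2; viability by CellTiter-Glo luminescence after 15 min at room temperature.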

[2] = HEK293 12hr Apoptosis Induction qHTS against the NCATS CANVASS Library (AID 1347361)
Summary of the method: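 500 HEK293 cells/well; cpds pin-transferred, 11-pt conc series; 12 h, 37 degrees C/5% CO2; Caspase-Glo 3/7 added, 15 min RT dark; luminescence.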

[3] = target: Nuclear receptor subfamily 1 group I member 3 (Homo sapiens) (UniProt Q14994); test: qHTS for Constitutive Androstane Receptor (CAR) Antagonist screened against the NCATS CANVASS Library (AID 1347372); further: potency means the concentration at half of the fitted maximal effect
Nuclear receptor subfamily 1 group I member 3 (Homo sapiens), sequence (Q14994 whole entry, looked up): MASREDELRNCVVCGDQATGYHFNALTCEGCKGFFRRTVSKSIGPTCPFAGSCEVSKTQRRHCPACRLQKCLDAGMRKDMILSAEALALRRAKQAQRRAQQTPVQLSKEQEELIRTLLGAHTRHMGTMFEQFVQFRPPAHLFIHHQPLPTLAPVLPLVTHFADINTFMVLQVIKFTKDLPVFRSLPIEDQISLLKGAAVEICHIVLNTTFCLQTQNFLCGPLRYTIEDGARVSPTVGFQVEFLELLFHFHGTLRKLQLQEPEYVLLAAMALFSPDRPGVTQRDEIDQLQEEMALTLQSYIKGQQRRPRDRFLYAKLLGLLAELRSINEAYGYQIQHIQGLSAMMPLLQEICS
Summary of the method: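 Antagonist mode: compound added alongside 50 nM CITCO to HepG2-hCAR-CYP2B6 reporter cells, 24hr at 37C. Viability by CellTiter-Fluor fluorescence, then CAR-driven luciferase by ONE-Glo luminescence.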

[4] = qHTS for Hypoxia signaling pathway (HIF-1) antagonists against the NCATS CANVASS Library (AID 1347374); further: nearly all actives have a fitted effect of over 60% in size; further: potency means the concentration at half of the fitted maximal effect
Summary of the method: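 Antagonism scored as loss of CoCl2-driven (60 uM stock added) HRE beta-lactamase signal, read by CCF4 FRET at 460/530 nm. Compounds were tested in an 11-point series on ME-180 reporter cells for 17 hrs at 37C, with parallel CellTiter-Glo cytotoxicity.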

[5] = 10-beta competent E. coli microbial cell viability qHTS against the NCATS CANVASS Library (AID 1347376); further: series mostly up to about 46 µM
Summary of the method: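 Read-out: BacTiter-Glo ATP luminescence, taken 20 min after reagent addition. Beforehand, 10-beta competent E. coli at 0.2 OD had been incubated overnight at 37C with compounds at 11 concentrations.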

[6] = DH5-alpha competent E. coli microbial cell viability qHTS against the NCATS CANVASS Library (AID 1347377); settings: outcome: dose series up to 46.1 µM unless noted
Summary of the method: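 Bacterial viability as ATP-dependent luminescence (BacTiter-Glo), read after overnight 37 °C exposure of DH5-alpha competent E. coli to compounds in 11-point titration.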

[7] = Inflammasome Signaling qHTS Counterscreen: IL-1-beta AlphaLISA counterscreen against the NCATS CANVASS Library (AID 1347381);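 further: cell-free check with purified IL-1β in medium and no THP-1 cells; series mostly up to about 57 µM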
Summary of the method: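 Purified IL-1-beta (4 pg/well) + compound, 11-pt conc. series; acceptor beads 6 ug/mL + biotin-Ab 0.6 nM final, 1 h RT; SA-donor 24 ug/ml final, 30 min dark RT; read ex 680/em 615.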

[8] = Cytotoxicity qHTS for assessment of Hepg2 cells membrane integrity screened against the NCATS CANVASS Library (AID 1347387)
Summary of the method: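 Membrane damage quantified as fluorescent LDH-release signal (ex 560, em 590 nm) in HepG2 cells treated 5 hr at 37C. qHTS format, 11 concentrations spanning 0.59 nM - 46 uM final, cells plated at 2000 per well the night before.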

[9] = qHTS for inhibitors of ER calcium dysfunction: SERCaMP assay screened against the NCATS CANVASS Library (AID 1347393); further: nearly all actives have a fitted effect of over 40% in size; further: potency means the concentration at half of the fitted maximal effect
Summary of the method: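 Thapsigargin-induced ER calcium depletion drives GLuc-SERCaMP secretion from SH-SY5Y cells; compounds given 16 h beforehand were scored by lowered coelenterazine luminescence after 4 h challenge.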

[10] = OV-KATE Cancer Cell Toxicity qHTS against the NCATS CANVASS Library (AID 1347345)
Summary of the method: as §1

[11] = HPAF-II Cancer Cell Toxicity qHTS against the NCATS CANVASS Library (AID 1347346); further: nearly all actives have a fitted effect of over 55% in size; further: potency means the concentration at half of the fitted maximal effect
Summary of the method: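 Cytotoxicity read-out was CellTiter-Glo luminescence after 72 h at 37 degrees C exposure of HPAF-II cells (1000/well) to compounds in an 11-point titration.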

[12] = OV-SAHO Cancer Cell Toxicity qHTS against the NCATS CANVASS Library (AID 1347348); further: nearly all actives have a fitted effect of over 55% in size; further: potency means the concentration at half of the fitted maximal effect
Summary of the method: as §1

[13] = Panc-1005 Cancer Cell Toxicity qHTS against the NCATS CANVASS Library (AID 1347349); further: nearly all actives have a fitted effect of over 60% in size; further: potency means the concentration at half of the fitted maximal effect
Summary of the method: as §1

[14] = SW1088 Cancer Cell Toxicity qHTS against the NCATS CANVASS Library (AID 1347350); further: nearly all actives have a fitted effect of over 75% in size; further: potency means the concentration at half of the fitted maximal effect
Summary of the method: as §1

[15] = COV-362 Cancer Cell Toxicity qHTS against the NCATS CANVASS Library (AID 1347352); further: series mostly up to about 38 µM
Summary of the method: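 Toxicity was measured as CellTiter-Glo luminescence after 72 h exposure to an 11-point compound series. Compound was added to 1000 cells/well 4 h after seeding.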

[16] = A2780 Cisplatin Sensitive Ovarian Cancer Cell Toxicity qHTS against the NCATS CANVASS Library (AID 1347353); further: nearly all actives have a fitted effect of over 60% in size; further: potency means the concentration at half of the fitted maximal effect
Summary of the method: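 Cisplatin-sensitive A2780 ovarian cells (750/well) received compound in 11 concentrations, and were incubated 72 h at 37 °C. ATP content was measured by ATPLite luminescence; bortezomib served as control.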

[17] = target: Luciferin 4-monooxygenase (Photinus pyralis) (UniProt P08659); test: Firefly luciferase counterscreen qHTS: Assay Interference Panel against the NCATS CANVASS Library (AID 1347363); further: series mostly up to about 57 µM
Luciferin 4-monooxygenase (Photinus pyralis), sequence (P08659 whole entry, looked up): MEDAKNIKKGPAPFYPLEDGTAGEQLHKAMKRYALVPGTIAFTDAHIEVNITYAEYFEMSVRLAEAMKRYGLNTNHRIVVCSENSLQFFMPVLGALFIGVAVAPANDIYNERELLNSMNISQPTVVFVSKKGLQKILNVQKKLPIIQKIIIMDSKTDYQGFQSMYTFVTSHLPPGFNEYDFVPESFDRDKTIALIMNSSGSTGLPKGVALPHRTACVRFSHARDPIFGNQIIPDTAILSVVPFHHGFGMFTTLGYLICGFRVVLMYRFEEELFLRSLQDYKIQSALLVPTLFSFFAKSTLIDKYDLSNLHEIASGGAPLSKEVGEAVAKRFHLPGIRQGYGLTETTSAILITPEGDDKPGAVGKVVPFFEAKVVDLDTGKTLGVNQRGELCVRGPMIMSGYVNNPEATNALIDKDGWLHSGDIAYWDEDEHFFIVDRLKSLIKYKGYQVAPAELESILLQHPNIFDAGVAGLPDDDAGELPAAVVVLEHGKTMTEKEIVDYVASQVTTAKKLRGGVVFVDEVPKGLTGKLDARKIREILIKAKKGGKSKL
Summary of the method: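 Luminescence inhibition readout: compounds (11-point qHTS) sat 15 min at room temperature with substrate mix (0.013 mM luciferin and ATP), then firefly luciferase was added and signal read 5 min later.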

[18] = KB-8-5-11 Cancer Cell Toxicity qHTS against the NCATS CANVASS Library (AID 1347364); further: nearly all actives have a fitted effect of over 75% in size; further: potency means the concentration at half of the fitted maximal effect
Summary of the method: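 Viability read as CellTiter-Glo luminescence after 72 h at 37 °C, 5% CO2. 11-point compound series on 500 KB-8-5-11 cells/well in DMEM/10% FBS. Follow-up plating included 1 uM tariquidar in the medium.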

[19] = qHTS for Antimalaria activity screened against the NCATS CANVASS Library (AID 1347380); further: nearly all actives have a fitted effect of over 40% in size; further: potency means the concentration at half of the fitted maximal effect
Summary of the method: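 SYBR Green fluorescence at 485/535 nm was read 18 hr after lysis. This followed a 72 hr incubation at 37C in 5% O2, 5% CO2 of Dd2-infected erythrocytes (0.3% parasitemia, 2.5% final hematocrit) with compounds titrated over 11 concentrations.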

[20] = qHTS for activators of Nrf2/ARE signaling pathway screened against the NCATS CANVASS Library (AID 1347391); further: nearly all actives have a fitted effect of over 60% in size; further: potency means the concentration at half of the fitted maximal effect
Summary of the method: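 Eleven-point qHTS, 16 h treatment of HepG2 cells carrying an ARE-driven beta-lactamase reporter; CCF4 ratio read (405 nm excitation, 460 and 530 nm emission), with CellTiter-Glo ATP luminescence for viability.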

CC1=C2CC[C@]3(C)[C@H](CC=C4[C@@H]5CC(C)(C)CC[C@@H]5C(=O)[C@H](O)[C@]43C)[C@@]2(C)C=C(O)C1=O
Potency [1]: inactive
outcome [2]: inactive
Potency [3]: inactive
Potency [4]: 9.41 µM (active)
outcome [5]: inactive
outcome [6]: inactive
outcome [7]: inactive
outcome [8]: inactive
Potency [9]: 12.2 µM (active)

C/C(=C\[C@@H](C)CC/C=C/CC/C=C/C(=O)O)[C@@H](O)[C@H](C)C(=O)CCCC1CC(=O)NC(=O)C1
Potency [10]: inactive
Potency [11]: inactive
Potency [1]: inactive
Potency [12]: inactive
Potency [13]: inactive
Potency [14]: inactive
Potency [15]: inactive
Potency [16]: inactive
outcome [2]: inactive
Potency [17]: inactive
Potency [18]: inactive
Potency [3]: inactive
Potency [4]: inactive
outcome [5]: inactive
outcome [6]: inactive
Potency [19]: inactive
outcome [7]: inactive
outcome [8]: inactive
Potency [20]: inactive
Potency [9]: inactive

Oc1ccc(C2Oc3cc(O)c4c(c3[C@@H]2c2cc(O)cc(O)c2)[C@H]2C(c3ccc(O)cc3)c3c(O)cc5c(c3[C@H]2C4c2ccc(O)cc2)[C@H](c2cc(O)cc(O)c2)C(c2ccc(O)cc2)O5)cc1 (stereo partly specified)
Potency [11]: inactive
Potency [12]: 16.7 µM (active)
Potency [14]: inactive
Potency [16]: 4.18 µM (active)
outcome [2]: inactive
Potency [18]: inactive
Potency [3]: inactive
Potency [4]: inactive
outcome [5]: inactive
outcome [6]: inactive
outcome [7]: inactive
Potency [20]: inactive
Potency [9]: inactive

COC(=O)c1cc2cc3c(c(O)c2c(=O)o1)OC1(CC3)CC2=C(O1)C(=O)c1c(O)c(OC)cc(OC)c1C2=O (stereo unspecified)
Potency [11]: 18.8 µM (active)
Potency [13]: 21.1 µM (active)
Potency [14]: 13.3 µM (active)
Potency [16]: 20.9 µM (active)
outcome [2]: inactive
Potency [17]: inactive
Potency [3]: inactive
Potency [4]: 14.9 µM (active)
outcome [6]: inactive
Potency [19]: inactive
outcome [7]: inactive
outcome [8]: inactive
Potency [20]: 10.5 µM (active)
Potency [9]: inactive

C[C@@H]1CC[C@]2(C(=O)O)CC[C@]3(C)C(=C2[C@H]1C)CC[C@@H]1[C@@]2(C)CC[C@H](O)C(C)(C)[C@@H]2CC[C@]13C
Potency [12]: 11.8 µM (active)
Potency [13]: 21.1 µM (active)
Potency [14]: 23.7 µM (active)
Potency [16]: inactive
outcome [2]: inactive
Potency [17]: inactive
Potency [18]: inactive
outcome [5]: inactive
outcome [6]: inactive
outcome [8]: inactive
Potency [20]: inactive
Potency [9]: inactive

CC(CCC[C@]1(C)C(=O)C=C[C@@]23C[C@]4(C)O[C@@H](C[C@@H]4[C@H]2O)C31)C(=O)O (stereo partly specified)
Potency [10]: inactive
Potency [11]: inactive
Potency [1]: inactive
Potency [12]: inactive
Potency [13]: inactive
Potency [14]: inactive
Potency [15]: inactive
Potency [16]: inactive
outcome [2]: inactive
Potency [18]: inactive
Potency [4]: inactive
outcome [5]: inactive
outcome [6]: inactive
outcome [8]: inactive
Potency [20]: inactive
Potency [9]: inactive

COC(=O)C1=C[C@]23C[C@@H](C)CC[C@@H]2[C@@]2(C)CC[C@@H](C(C)C)[C@@](O)(O3)[C@@H]12
Potency [11]: 18.8 µM (active)
Potency [13]: inactive
Potency [17]: inactive
Potency [18]: 18.7 µM (active)
Potency [3]: inactive
Potency [4]: inactive
outcome [5]: inactive
Potency [9]: 34.3 µM (active)

COc1c(O)cc2c(c1O)C(=O)c1c(coc1C)C2=O
Potency [11]: inactive
Potency [1]: inactive
Potency [12]: inactive
Potency [13]: inactive
Potency [15]: inactive
outcome [2]: inactive
Potency [18]: inactive
Potency [3]: inactive
Potency [4]: 14.9 µM (active)
outcome [6]: inactive
Potency [20]: 7.41 µM (active)

CC(C)=CCC/C(C)=C/Cc1cc([C@@H]2CC(=O)c3c(cc(O)c(CC=C(C)C)c3O)O2)ccc1O
Potency [14]: 14.9 µM (active)
Potency [16]: inactive
outcome [2]: inactive
Potency [18]: inactive
Potency [3]: inactive
outcome [6]: inactive
Potency [19]: 16.7 µM (active)
outcome [7]: inactive
Potency [20]: 20.9 µM (active)
Potency [9]: 38.4 µM (active)

C/C(=C\[C@H](C)C(=O)C[C@H](O)CC1CC(=O)NC(=O)C1)[C@@H]1OC(=O)CCCC/C=C/C[C@@H](O)[C@@H]1C
Potency [14]: inactive
Potency [16]: 2.35 µM (active)
outcome [2]: inactive
Potency [17]: inactive
Potency [18]: inactive
Potency [3]: 13.2 µM (active)
Potency [4]: 4.72 µM (active)
outcome [5]: inactive
outcome [6]: inactive
Potency [19]: 4.72 µM (active)
outcome [8]: inactive
Potency [9]: inactive

C/C=C/C(=O)C1(O)CC2CC(C(=O)O)CC(C)C2C1C1=C2C(=O)NC(=O)C2=C(CCCCC)C(C)O1 (stereo unspecified)
Potency [11]: 18.8 µM (active)
Potency [14]: 7.49 µM (active)
Potency [16]: 8.33 µM (active)
outcome [2]: inactive
Potency [17]: inactive
Potency [18]: inactive
Potency [4]: 5.94 µM (active)
outcome [5]: inactive
Potency [19]: inactive
outcome [7]: inactive
Potency [20]: 1.17 µM (active)
Potency [9]: 19.3 µM (active)

O=C(OC[C@H]1O[C@@H](OC(=O)c2cc(O)c(O)c(O)c2)[C@H](OC(=O)c2cc(O)c(O)c(O)c2)[C@@H](OC(=O)c2cc(O)c(O)c(O)c2)[C@@H]1OC(=O)c1cc(O)c(O)c(O)c1)c1cc(O)c(O)c(O)c1
Potency [1]: 18.8 µM (active)
Potency [13]: 8.41 µM (active)
Potency [16]: 8.33 µM (active)
outcome [2]: inactive
Potency [3]: inactive
outcome [8]: inactive

CC[C@H](O)CCCCC[C@@H]1NC(=O)[C@H]2CCCCN2C(=O)[C@H]([C@H](C)CC)NC(=O)[C@H](Cc2cn(OC)c3ccccc23)NC1=O
Potency [11]: 3.75 µM (active)
Potency [13]: 18.8 µM (active)
Potency [16]: 23.5 µM (active)
outcome [2]: inactive
Potency [17]: inactive
Potency [18]: inactive
Potency [4]: inactive
outcome [6]: inactive
Potency [19]: 1.49 µM (active)
outcome [7]: inactive
outcome [8]: inactive
Potency [20]: inactive
Potency [9]: inactive
